Rows were chosen to be rich in hits. Some 2.4% of all compounds tested hit in one or more screens of this group.
Pol kappa inh-1: inhibitors of human DNA polymerase kappa. 400,000 tested, 0.53% active. Potency, µM (doses to about 107 µM), hits mostly inhibitors. Q9UBT6. AID 588579. purified Pol kappa, fluorescent DNA synthesis assay, 10 min
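Activity was followed as the change in fluorescence between reads at 0 and 10 min after starting the reaction with 50 nM substrate. Beforehand, 10 nM polymerase had been preincubated with compound for 15 min at room temperature.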
Pol beta inh: DNA polymerase beta (human) inhibition | 340,000 tested, 1.3% active | Potency, µM (series often up to 114 µM), usual class: inhibitors | P06746 | Pol beta primer extension/strand displacement, fluorescence kinetic | AID 485314
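Values derive from four-parameter Hill fits of normalized kinetic data: reads at 0 and 10 min following addition of 50 nM substrate to 10 nM Pol beta preincubated 15 min with compound.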
FEN1 inh: human FEN1 inhibition | P39748 | Recombinant FEN1 flap cleavage, fluorescence, 15 min | Potency, µM (series often up to 114 µM), actives largely listed as inhibitors | 390,000 tested, 0.35% active | AID 588795; also: nearly all actives have a fitted effect of over 65% in size
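Recombinant FEN1 (10 nM) was preincubated with pin-transferred compounds for 15 min at room temperature, then flap DNA substrate (50 nM final) was added. Plates were read at 0 and 15 min, and normalized concentration–response data were fitted to a four-parameter Hill equation.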
Pol eta inh-1: blocks human DNA polymerase eta activity. Q9Y253. recombinant Pol eta, fluorescent DNA replication assay. 390,000 tested, 1.2% active. Potency, µM (titrated, usually from 114 µM), hits mostly inhibitors
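Pol eta (10 nM) was preincubated with compounds for 15 min at room temperature, after which fluorescent replication substrate (50 nM final) was added to start the reaction. Fluorescence was read kinetically at 0 and 10 min.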
Tb PGK inh: blocks T. brucei phosphoglycerate kinase; P07378; PGK/GAPDH coupled, Kinase-Glo luminescence, 60 min; Potency, µM (highest dose often 57.5 µM), hits mostly inhibitors; 380,000 tested, 0.043% active; AID 602233; also: nearly all actives have a fitted effect of over 60% in size
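Recombinant glycosomal PGK reaction used 1,3-bisphosphoglycerate generated in-well by GAPDH (100nM final) in 100mM TEA pH 7.6, 5mM MgCl2, 0.01% Tween-20. After 60 minutes at room temperature, ATP was read by Kinase-Glo Plus luminescence end-point.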
Pol iota inh: inhibitors of human DNA polymerase iota | Potency, µM (series often up to 115 µM), usual class: inhibitors | 390,000 tested, 1% active | Q9UNA4 | Pol iota fluorescent replication assay, 10 min
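Pol iota at 10 nM preincubated 15 min with compounds at room temperature; reaction started with fluorescent substrate, 50 nM final. Fluorescence read kinetically at 0 and 10 min; buffer-only wells as negative control.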
GALK confirm: galactokinase (human) inhibition, confirmation; shares compounds with Pol eta inh-1; purified GALK, Kinase-Glo ATP depletion luminescence; Potency, µM (doses to about 115 µM), most hits filed as inhibitors; 150 tested, 70% active; AID 2015
Target sequence (P51570 whole entry, looked up): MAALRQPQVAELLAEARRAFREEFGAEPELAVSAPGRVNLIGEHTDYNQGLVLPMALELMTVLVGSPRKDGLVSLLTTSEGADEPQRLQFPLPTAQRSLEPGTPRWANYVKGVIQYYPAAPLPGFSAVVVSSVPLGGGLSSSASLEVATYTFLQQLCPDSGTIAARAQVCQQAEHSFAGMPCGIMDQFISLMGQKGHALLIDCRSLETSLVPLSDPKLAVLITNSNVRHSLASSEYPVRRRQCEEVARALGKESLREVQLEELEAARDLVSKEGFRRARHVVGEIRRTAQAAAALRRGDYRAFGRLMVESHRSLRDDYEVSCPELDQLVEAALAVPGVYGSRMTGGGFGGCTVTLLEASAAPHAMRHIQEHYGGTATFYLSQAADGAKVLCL
Redox cycling: generates H2O2 by redox cycling, flagging GALK artifacts | shares compounds with Pol eta inh-1 | Potency, µM (doses to about 115 µM), usual class: inhibitors | 150 tested, 40% active | Phenol red-HRP H2O2 redox cycling, absorbance 600 nm
HEK293 viability: HEK-293 cytotoxicity, GALK inhibitor secondary; shares compounds with Pol eta inh-1; HEK-293 viability, ATP luminescence (CellTiter-Glo), 24/48 h; Potency, µM (top dose mostly 46.1 µM), hits mostly inhibitors; 170 tested, 10% active; AID 2547
Pol kappa inh-2: confirmation of human DNA polymerase kappa inhibitors; Potency, µM, usual class: inhibitors; purified Pol-kappa, fluorescent strand-displacement substrate; AID 720501; 920 tested, 76% active; shares compounds with Pol eta inh-1
Pol eta inh-2: confirmation of human DNA polymerase eta inhibitors. Potency, µM, usual class: inhibitors. 2,600 tested, 64% active. AID 720502. Pol eta primer extension, TAMRA/BHQ fluorescence, 10 min. shares compounds with Pol eta inh-1
Numbers stand for hits; . = inactive; ? = inconclusive; / = no result shown. Calls follow the shape of the dose curve; as a rule, active = well fitted curve in the direction sought with a large enough effect; inconclusive = small, poorly fitted or top-dose-only effect, or another doubt; inactive = no such curve, though single readings can be large; an effect the other way counts as inactive or inconclusive.

SMILES	Pol kappa inh-1	Pol beta inh	FEN1 inh	Pol eta inh-1	Tb PGK inh	Pol iota inh	Pol eta inh-2	others
CC1CCC/C=C/C(=O)c2c(O)cc(O)cc2CC(=O)O1 (stereo unspecified)	79µM	.	.	35µM	.	18µM	76
Cc1ccc(-n2ncc3c(NC4CCCCC4)ncnc32)cc1	.	.	.	.	.	.	/
CCC[n+]1c2ccccc2cc2ccccc21	.	.	?	.	.	?	/
CCCCCCCCC(=O)c1c(OC)oc(C=O)cc1=O	/	/	/	22.4µM	.	/	?	Pol kappa inh-2=?
O=C(O)c1ccc(N/N=C/C2=C(N3CCOCC3)C(=C\c3ccccc3)/CC2)cc1	32µM	?	.	50µM	.	?	?
NC(=O)c1ccc(-n2nnnc2SCC(=O)c2ccc(O)c(O)c2)cc1	25.1µM	10µM	.	10µM	?	14.1µM	42.6
O=S(=O)(c1ccc(F)cc1)N1CCN(c2nc(-c3ccc(F)cc3)nc3cc(Cl)ccc23)CC1	.	/	.	/	/	.	/
COc1ccc(CC(=O)OCC(=O)Nc2ncc(Cl)cc2Cl)cc1OC	.	.	.	.	.	.	/
OC[C@@H]1OC(O)[C@@H](O)[C@H](O)[C@@H]1O (stereo partly specified)	.	/	/	/	/	/	/
O=C(O)/C=C/c1cnc2ccccc2n1	.	.	.	.	.	.	/
CN(C)c1ccc(/C=C/c2c3c(nc4ccccc24)CCCC3)cc1	.	/	.	/	/	.	/
O=c1[nH]c(/C=C/c2cccc([N+](=O)[O-])c2)c([N+](=O)[O-])c(=O)[nH]1	.	.	.	25µM	.	?	/	GALK confirm=38µM;Redox cycling=.;HEK293 viability=.
CC(=O)Oc1ccc2c(=O)c(Oc3ccccc3)coc2c1OC(C)=O	14.1µM	10µM	?	6.31µM	.	12.6µM	?
CCOc1cc(/C=C2/C(=N)N3C(=NC2=O)SN=C3S(C)(=O)=O)ccc1OS(=O)(=O)c1ccccc1	.	?	.	79µM	.	?	/	GALK confirm=33µM;Redox cycling=.;HEK293 viability=.
O=C(O)c1ccc(CSc2n[nH]c(-c3ccco3)n2)cc1	44.7µM	?	?	11.2µM	.	20µM	?
O=c1[nH]c2c(-c3nc(-c4ccc(Cl)cc4)cs3)c(O)cn2c2ccccc12	.	/	.	/	/	.	/
Cc1cc(NS(=O)(=O)c2ccc(NC(=O)/C=C/c3ccco3)cc2)nc(C)n1	79.4µM	.	.	28.2µM	.	?	33.8
CCOc1ccc(CN2CCN(c3ncnc4scc(-c5ccccc5)c34)CC2)cc1	.	.	.	.	.	.	/
COc1cccc(CNC(=O)CN2c3cccc4cccc(c34)S2(=O)=O)c1	?	/	.	14.1µM	.	44.7µM	?
Cc1ccc(NC(=O)CCc2nc3sc4c(c3c(=O)[nH]2)CCCC4)c(Br)c1	?	/	.	25.1µM	.	39.8µM	84.9
COCCN(C(=O)COC(=O)Cc1coc2cc(C)ccc12)c1c(N)n(Cc2ccccc2)c(=O)[nH]c1=O	?	/	.	20µM	.	35.5µM	60.1
COc1cc(NC(=O)c2cc3cc4ccc(OC)c(Cl)c4nc3s2)cc(OC)c1	.	.	.	.	.	.	/
CC(NC(=O)c1cccs1)C(c1cccs1)N1CCN(c2ccccc2)CC1 (stereo unspecified)	.	.	.	.	.	?	/
Cc1snc(S(=O)(=O)/C(C#N)=N/Nc2cccc(C(F)(F)F)c2)c1C#N	.	.	.	.	.	.	/	GALK confirm=24µM;Redox cycling=.;HEK293 viability=.
O=C(COc1ccccc1C(=O)Nc1ccccc1)Nc1ccccc1-c1ccccc1	.	/	.	/	/	?	/
SMILES	Pol kappa inh-1	Pol beta inh	FEN1 inh	Pol eta inh-1	Tb PGK inh	Pol iota inh	Pol eta inh-2	others
Cc1ccc(CC(=O)NO)cc1	.	/	.	/	/	.	/
O=C(O)c1ccc(Cl)c(S(=O)(=O)N(Cc2ccccc2)c2ccccc2)c1	.	.	.	.	.	.	/
Cc1cccc(Oc2ccccc2NS(=O)(=O)c2ccc(CCC(=O)O)cc2)c1	.	/	.	20µM	.	?	84.9	Pol kappa inh-2=18.9
CCOc1ccc(-c2cc(C)n3nc(C(N)=O)cc3n2)cc1	.	?	.	22µM	.	28µM	?
Cc1ccccc1OCC(=O)N(Cc1ccc(N(C)C)cc1)CC1CCCO1 (stereo unspecified)	.	.	.	.	.	.	/
CCOc1cc(CNc2ccc(O)cc2)ccc1OCc1ccc(Cl)cc1	?	?	?	.	.	7.94µM	?
COc1ccc(/C=C/c2ccccc2)cc1C1C2C=CCCC2(C)C(=O)N1Cc1ccccc1 (stereo unspecified)	.	/	.	/	/	.	/
COc1ccccc1S(=O)(=O)N1CCN(c2nc(-c3cccs3)nc3ccccc23)CC1	.	/	.	/	/	.	/
Cc1ccc(C(=O)NCc2occc2C(=O)O)o1	?	20µM	.	28.2µM	?	?	30.1	Pol kappa inh-2=23.8
Cc1nc(N)sc1-c1csc(Nc2cccc(C(=O)O)c2)n1	25µM	?	?	40µM	.	11µM	48	Pol kappa inh-2=12
CCN(CC)c1ccc(/C=C(\C#N)C(N)=O)cc1	.	?	.	.	.	.	/
COc1ccc(NC(=O)N(Cc2ccco2)C2CCN(C(C)=O)CC2)c(OC)c1	.	.	.	.	.	.	/
COc1ccc(OC)c(NC(=O)Cn2c(=O)c3cccn3c3ccccc32)c1	.	?	.	.	.	.	/
COc1ccccc1NC(=S)NC(=O)/C=C/c1ccco1	?	44.7µM	.	20µM	.	?	?

Assay outcomes deposited in PubChem BioAssay by National Center for Advancing Translational Sciences (NCATS).
